What all share (set-up): scale not given: direction of the effect not stated beside the values
The target of test [1] is Protein translocase subunit SecA (Escherichia coli (strain K12)) (UniProt P10408). Nature of the test: Assay to Identify E. coli SecA ATPase Inhibitors. The format is functional. As to conditions: 30 µM.
Test [2] concerns the target T1, Ubiquitin-activating enzyme e1, putative (Leishmania donovani (strain BPK282A1)) (UniProt E9BSI1).
T1 sequence (whole entry): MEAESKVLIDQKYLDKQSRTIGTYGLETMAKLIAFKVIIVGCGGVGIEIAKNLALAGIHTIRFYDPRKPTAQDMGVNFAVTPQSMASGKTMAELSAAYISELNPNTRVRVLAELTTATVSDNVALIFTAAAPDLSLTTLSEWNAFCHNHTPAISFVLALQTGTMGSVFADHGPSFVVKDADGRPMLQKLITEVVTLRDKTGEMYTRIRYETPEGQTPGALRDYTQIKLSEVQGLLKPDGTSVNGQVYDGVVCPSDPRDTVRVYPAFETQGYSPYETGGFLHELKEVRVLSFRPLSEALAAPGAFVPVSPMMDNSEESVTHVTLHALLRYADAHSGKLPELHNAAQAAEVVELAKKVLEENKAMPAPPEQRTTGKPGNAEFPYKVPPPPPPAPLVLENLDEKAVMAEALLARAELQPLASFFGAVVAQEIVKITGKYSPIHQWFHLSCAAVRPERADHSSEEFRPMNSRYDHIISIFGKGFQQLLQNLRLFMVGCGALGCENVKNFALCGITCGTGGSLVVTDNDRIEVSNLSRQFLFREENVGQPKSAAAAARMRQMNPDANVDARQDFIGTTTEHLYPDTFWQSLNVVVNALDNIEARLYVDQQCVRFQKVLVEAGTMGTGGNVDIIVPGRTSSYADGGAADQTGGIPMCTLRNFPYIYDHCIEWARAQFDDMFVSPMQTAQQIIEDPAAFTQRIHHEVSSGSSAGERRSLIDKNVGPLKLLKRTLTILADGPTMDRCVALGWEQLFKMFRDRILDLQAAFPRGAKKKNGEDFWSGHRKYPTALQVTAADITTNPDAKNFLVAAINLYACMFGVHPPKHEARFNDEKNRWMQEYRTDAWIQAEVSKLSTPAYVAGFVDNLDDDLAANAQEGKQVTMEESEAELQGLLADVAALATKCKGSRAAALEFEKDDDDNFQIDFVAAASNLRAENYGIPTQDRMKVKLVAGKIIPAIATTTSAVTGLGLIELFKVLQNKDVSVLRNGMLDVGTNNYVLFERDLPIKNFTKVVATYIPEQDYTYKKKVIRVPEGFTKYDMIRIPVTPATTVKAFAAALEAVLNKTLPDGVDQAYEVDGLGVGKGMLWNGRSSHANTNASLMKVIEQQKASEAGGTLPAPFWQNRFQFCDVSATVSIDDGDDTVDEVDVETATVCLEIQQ
Nature of the test: Leishmania donovani Ubiquitin Activating Enzyme (LdE1). The note with it: 30 µM. The format is functional.

For test [3], the target named is Sialic acid-binding Ig-like lectin 9 (Homo sapiens) (UniProt Q9Y336). Nature of the test: Hs-Siglec9 ALPHAscreen SOP 20170721. As to conditions: 10 µM. (In general: Bead proximity is the source of the signal in Alpha formats.)
For the next test, the system named is Trypanosoma cruzi. Nature of the test: Trypanosoma cruzi phosphomannomutase and mannose-1-phosphate guanylyltransferase assay. As to conditions: 10 µM. The format is functional.
Test [4] addresses T2, Arginase-2, mitochondrial (Homo sapiens) (UniProt P78540).
T2 sequence (whole entry): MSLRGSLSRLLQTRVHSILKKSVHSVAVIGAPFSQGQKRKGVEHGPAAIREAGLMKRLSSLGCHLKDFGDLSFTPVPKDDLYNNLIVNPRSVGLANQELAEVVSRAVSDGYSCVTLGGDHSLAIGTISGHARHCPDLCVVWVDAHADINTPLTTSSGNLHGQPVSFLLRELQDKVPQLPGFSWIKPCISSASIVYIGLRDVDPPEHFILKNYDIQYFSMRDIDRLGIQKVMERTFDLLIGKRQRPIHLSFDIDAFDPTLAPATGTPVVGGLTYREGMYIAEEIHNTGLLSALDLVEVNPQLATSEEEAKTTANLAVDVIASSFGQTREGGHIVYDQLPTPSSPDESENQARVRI
Nature of the test: in vitro enzyme assay to detect the production of urea directly proportional to the activity of Arginase II. Further: in the data most compounds retested in dose-response had high values. The format is functional. As to conditions: 33.3 µM.

In test [5] the target is T3, Proteasome subunit beta (Trypanosoma cruzi) (UniProt O96673).
T3 sequence (whole entry): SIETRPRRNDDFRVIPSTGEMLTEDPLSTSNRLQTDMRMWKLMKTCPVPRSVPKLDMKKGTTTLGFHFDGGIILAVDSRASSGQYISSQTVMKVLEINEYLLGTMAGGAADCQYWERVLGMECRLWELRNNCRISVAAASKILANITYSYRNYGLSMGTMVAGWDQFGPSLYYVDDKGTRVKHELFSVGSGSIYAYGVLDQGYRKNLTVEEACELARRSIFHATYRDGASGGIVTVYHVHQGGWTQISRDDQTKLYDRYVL
Nature of the test: Trypanosoma cruzi proteasome chymotrypsin-like activity (TcProtChymo) assay. Further: in the data most compounds retested in dose-response had high values. The format is functional. The note with it: 9.37 µM.

A further test is filed under the species Homo sapiens. Nature of the test: To identify inhibition of the IFN signalling (Jak-Stat) pathway via expression of an eGFP reporter gene under the control of an IFN-stimulated response element (ISRE) containing MxA promoter. The format is functional. As to conditions: 30 µM. For orientation: Reporter assays use an easily measured gene product as a stand-in for the process of interest.

The target in test [6] is T4, Tyrosyl-tRNA synthetase, putative (Trypanosoma cruzi (strain CL Brener)) (UniProt Q4DSP6).
T4 sequence (whole entry): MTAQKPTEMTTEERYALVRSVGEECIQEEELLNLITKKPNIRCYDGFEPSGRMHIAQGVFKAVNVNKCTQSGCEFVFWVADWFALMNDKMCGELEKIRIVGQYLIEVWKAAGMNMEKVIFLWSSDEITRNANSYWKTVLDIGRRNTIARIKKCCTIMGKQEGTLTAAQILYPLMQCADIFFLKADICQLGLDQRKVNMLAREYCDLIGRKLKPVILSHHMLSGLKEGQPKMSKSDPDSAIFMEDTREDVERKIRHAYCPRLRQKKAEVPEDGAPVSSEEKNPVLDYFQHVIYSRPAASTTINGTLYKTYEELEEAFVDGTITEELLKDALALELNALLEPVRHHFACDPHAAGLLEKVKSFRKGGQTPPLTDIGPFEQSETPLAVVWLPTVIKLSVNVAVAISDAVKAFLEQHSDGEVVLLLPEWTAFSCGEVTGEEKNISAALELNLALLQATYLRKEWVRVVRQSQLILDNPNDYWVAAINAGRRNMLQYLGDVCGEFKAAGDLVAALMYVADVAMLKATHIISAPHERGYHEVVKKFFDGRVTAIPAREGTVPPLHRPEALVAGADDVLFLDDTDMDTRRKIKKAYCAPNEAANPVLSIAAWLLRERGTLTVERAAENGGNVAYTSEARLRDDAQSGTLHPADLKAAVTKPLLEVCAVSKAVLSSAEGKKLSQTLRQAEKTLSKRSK
Nature of the test: Trypanosoma cruzi tyrosyl tRNA synthetase (TcYRS) _High Tyrosine SOP. Further: in the data most compounds retested in dose-response had high values. The format is functional. The note with it: 30 µM.

Test [7] deals with T4, Tyrosyl-tRNA synthetase, putative (Trypanosoma cruzi (strain CL Brener)). Nature of the test: Trypanosoma cruzi tyrosyl tRNA synthetase (TcYRS) SOP. The format is functional. As to conditions: 30 µM.
Test [8] addresses Chromo domain-containing protein 1 (Saccharomyces cerevisiae (strain ATCC 204508 / S288c) (Baker's yeast)) (UniProt P32657). Nature of the test: ScCHD-1 Enzyme Inhibition Assay. Further: in the data most compounds retested in dose-response had high values. The format is functional. The note with it: 30 µM.

For some assays here: Entries with a potency or affinity are not part of this list.

Protein translocase subunit SecA (Escherichia coli (strain K12)), sequence (P10408 whole entry): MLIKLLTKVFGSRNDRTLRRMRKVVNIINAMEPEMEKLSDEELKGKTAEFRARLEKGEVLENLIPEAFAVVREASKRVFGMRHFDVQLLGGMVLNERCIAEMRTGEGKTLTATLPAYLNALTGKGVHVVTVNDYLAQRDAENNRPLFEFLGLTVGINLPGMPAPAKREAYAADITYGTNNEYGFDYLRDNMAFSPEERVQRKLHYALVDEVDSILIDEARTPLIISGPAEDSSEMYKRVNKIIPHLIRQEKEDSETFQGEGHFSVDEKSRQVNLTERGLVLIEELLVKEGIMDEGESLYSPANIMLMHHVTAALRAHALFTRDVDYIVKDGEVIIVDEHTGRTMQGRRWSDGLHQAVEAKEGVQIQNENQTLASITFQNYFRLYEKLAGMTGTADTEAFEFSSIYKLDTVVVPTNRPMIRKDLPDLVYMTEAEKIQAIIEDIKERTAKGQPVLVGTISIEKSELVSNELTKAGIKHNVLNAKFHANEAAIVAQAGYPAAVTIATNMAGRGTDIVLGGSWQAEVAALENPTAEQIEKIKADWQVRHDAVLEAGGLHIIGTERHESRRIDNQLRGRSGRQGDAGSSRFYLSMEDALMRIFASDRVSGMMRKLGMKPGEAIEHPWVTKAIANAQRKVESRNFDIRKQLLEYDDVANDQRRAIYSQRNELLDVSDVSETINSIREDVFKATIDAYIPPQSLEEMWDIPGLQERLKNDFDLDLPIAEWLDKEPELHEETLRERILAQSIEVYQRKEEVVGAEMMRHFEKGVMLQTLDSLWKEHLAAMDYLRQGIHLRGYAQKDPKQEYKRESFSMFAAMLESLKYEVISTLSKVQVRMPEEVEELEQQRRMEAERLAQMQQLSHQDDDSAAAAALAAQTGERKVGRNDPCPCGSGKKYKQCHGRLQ
Sialic acid-binding Ig-like lectin 9 (Homo sapiens), sequence (Q9Y336 whole entry): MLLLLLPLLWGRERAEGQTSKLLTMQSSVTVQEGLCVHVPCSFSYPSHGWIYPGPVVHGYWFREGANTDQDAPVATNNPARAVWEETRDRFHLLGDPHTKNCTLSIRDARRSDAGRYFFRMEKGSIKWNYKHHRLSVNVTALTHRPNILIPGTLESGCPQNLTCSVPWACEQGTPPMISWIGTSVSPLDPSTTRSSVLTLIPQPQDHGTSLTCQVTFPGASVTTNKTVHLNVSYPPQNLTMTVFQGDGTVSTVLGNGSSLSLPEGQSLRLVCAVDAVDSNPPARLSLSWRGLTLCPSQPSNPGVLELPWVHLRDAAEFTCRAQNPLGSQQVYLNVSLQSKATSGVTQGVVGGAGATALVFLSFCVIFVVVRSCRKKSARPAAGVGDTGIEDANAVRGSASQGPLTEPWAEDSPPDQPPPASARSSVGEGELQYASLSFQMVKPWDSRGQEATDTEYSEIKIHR
Chromo domain-containing protein 1 (Saccharomyces cerevisiae (strain ATCC 204508 / S288c) (Baker's yeast)), sequence (P32657 whole entry, the tested form may be a part): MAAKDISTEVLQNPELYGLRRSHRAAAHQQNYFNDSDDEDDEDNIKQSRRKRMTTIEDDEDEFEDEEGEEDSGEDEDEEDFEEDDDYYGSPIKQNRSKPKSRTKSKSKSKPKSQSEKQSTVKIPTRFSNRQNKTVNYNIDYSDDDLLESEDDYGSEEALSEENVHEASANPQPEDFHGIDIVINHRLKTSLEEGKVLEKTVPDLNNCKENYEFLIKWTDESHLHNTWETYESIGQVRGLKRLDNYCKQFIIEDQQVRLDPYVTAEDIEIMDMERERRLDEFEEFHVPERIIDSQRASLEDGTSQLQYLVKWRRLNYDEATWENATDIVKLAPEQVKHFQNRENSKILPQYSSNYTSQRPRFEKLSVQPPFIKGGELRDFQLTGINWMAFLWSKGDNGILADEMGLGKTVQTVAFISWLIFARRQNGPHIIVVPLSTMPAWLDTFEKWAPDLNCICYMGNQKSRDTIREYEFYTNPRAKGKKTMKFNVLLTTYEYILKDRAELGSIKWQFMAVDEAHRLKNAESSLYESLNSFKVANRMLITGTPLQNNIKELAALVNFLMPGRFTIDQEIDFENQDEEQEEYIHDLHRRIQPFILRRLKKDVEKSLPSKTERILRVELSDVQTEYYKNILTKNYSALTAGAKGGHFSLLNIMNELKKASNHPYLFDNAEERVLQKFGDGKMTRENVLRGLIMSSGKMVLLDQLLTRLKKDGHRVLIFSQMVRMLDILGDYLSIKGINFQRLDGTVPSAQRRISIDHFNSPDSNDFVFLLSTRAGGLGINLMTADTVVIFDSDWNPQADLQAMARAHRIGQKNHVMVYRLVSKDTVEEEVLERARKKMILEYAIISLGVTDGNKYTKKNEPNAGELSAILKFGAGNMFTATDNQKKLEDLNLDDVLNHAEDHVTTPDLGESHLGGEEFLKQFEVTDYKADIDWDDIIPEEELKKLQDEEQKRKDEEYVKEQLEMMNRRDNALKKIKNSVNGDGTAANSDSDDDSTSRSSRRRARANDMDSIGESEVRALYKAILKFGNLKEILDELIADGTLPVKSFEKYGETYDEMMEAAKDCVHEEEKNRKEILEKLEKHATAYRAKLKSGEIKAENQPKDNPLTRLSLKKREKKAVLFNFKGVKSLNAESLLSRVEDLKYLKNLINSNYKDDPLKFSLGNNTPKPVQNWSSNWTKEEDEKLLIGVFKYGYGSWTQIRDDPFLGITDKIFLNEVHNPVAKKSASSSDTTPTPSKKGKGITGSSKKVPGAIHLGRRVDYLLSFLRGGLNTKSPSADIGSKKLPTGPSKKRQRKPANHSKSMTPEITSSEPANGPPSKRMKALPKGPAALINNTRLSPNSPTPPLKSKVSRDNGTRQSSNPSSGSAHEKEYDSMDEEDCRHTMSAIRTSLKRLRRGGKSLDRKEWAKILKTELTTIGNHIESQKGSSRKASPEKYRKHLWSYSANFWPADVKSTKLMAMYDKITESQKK

On to `Cc1cnn(C2CCCN(C(=O)c3cc(C4CC4)on3)C2)c1` (stereo not given), for which the Percent Effect in test [1] is -4.9%; in test [2], 10.3%; in [3], -6.25%; in the test with Trypanosoma cruzi, 5.16%; in test [4] it was 0.82%; in test [5], -0.939%. Moreover, the Percent Effect in the test listed under Homo sapiens is -0.883%; in [6], 4.31%; in [7], 10.8%; in [8], -1.27%.
As to `CNc1ccc(CC2CCCN(C(=O)c3cnc(C)nc3)C2)nn1` (stereo not given), the Percent Effect in test [1] was 0.212%; in test [2], 12%; in [3], -9.66%; in the test with Trypanosoma cruzi, -0.197%; in test [4], 4.87%; in test [5], 17.1%. For the same compound, the Percent Effect in the test listed under Homo sapiens is 12.2%; in [6], 5.29%; in [7], 12.5%; in test [8], -20.6%.
Regarding `Cc1cccc(-c2noc(CN3CCc4nn(C)c(=O)cc4C3)n2)c1`, the Percent Effect in test [1] is -3.9%; in [2] it was 16%; in [3] it was 1.97%; with Trypanosoma cruzi, -0.201%; in [4] it was 3.55%; in [5], 0.424%. In addition, the Percent Effect is 14.8% in the test filed under Homo sapiens, -5.79% in test [6], -15.4% in test [7] and 4.01% in [8].
As to `CC(=O)N1CCCn2nc(CNS(=O)(=O)c3cc(C)cs3)cc2C1`, the Percent Effect in [1] is -6.27%; in test [2], 2.7%; in test [3] it was -0.0396%; in the test with Trypanosoma cruzi it was -2.42%; in test [4], 4.54%; in test [5], 4.11%. Further, the Percent Effect in the test listed under Homo sapiens came out at 0.293%; in test [6] it was 4.79%; in test [7], 7.32%; in [8], 3.74%.
Consider `CCCc1c(C(=O)NC2CCCC2)nnn1-c1ccc(OC)cc1`, for which the Percent Effect in [1] is 107%; in [2], 17.3%; in test [3], -6.12%; in the test on Trypanosoma cruzi, 0%; in test [4], 6.2%; in [5], 8.37%. In addition, the Percent Effect in the test listed under Homo sapiens was 27%; in test [6], -1.06%; in test [7], 7.5%; in test [8], -16.8%.
For the compound `c1ccc(CCNC2CCc3ncnn3C2)nc1` (stereo not given), the Percent Effect was -0.356% in test [1]; 18.2% in test [2]; -2.1% in test [3]; -0.373% with Trypanosoma cruzi; -1.84% in [4]; 11.8% in test [5]. Moreover, the Percent Effect in the test listed under Homo sapiens is 8.49%; in [6], 11.8%; in test [7], 23.5%; in test [8], -9.93%.
Consider `c1cnn(Cc2nnc3n2CCCN(CC2CCOCC2)C3)c1`, for which the Percent Effect is -8.53% in test [1]; 1.3% in test [2]; -2.75% in [3]; -3.02% in the test on Trypanosoma cruzi; -2.83% in test [4]; 3.62% in test [5]. Moreover, the Percent Effect in the test filed under Homo sapiens was 1.85%; in test [6], -0.526%; in test [7], 5.13%; in test [8], 2.31%.
As for `Cn1nc2c(cc1=O)CN(Cc1nnc(-c3ccc(F)cc3)o1)CC2`, the Percent Effect in test [1] is -0.335%; in test [2] it was 7.69%; in test [3], -9.64%; in the test with Trypanosoma cruzi it was -6.48%; in test [4], 7.79%; in test [5], 6.23%. Also, the Percent Effect in the test filed under Homo sapiens is 30.1%; in test [6], 0.478%; in test [7], 6.02%; in test [8], -4.76%.
As to `CN1CCOC(CNC(=O)CCCOCCc2ccccc2)C1` (stereo not given), the Percent Effect in test [1] is -3.33%; in test [2] it was 17.9%; in test [3] it was -5.99%; with Trypanosoma cruzi, 9.86%; in test [4], 3.28%; in test [5] it was 9.13%. In addition, the Percent Effect in the test listed under Homo sapiens is 19.5%; in test [6], 4.31%; in test [7], 22.9%; in test [8], -6.94%.
As to `CC(=O)N1CCCn2nc(CNS(=O)(=O)N3CCCCCC3)cc2C1`, the Percent Effect in [1] was -5.72%; in [2], 0%; in test [3], 0.997%; in the test on Trypanosoma cruzi, -2.81%; in test [4], 1.75%; in [5] it was 11.6%. In addition, the Percent Effect came to 4.54% in the test listed under Homo sapiens, 2.66% in test [6], 9.76% in test [7] and 2.81% in test [8].
Consider `O=C(C1=CCCCC1)N1CCC2(CC1)COC(COc1ccccn1)C2` (stereo not given), for which the Percent Effect in test [1] was -4.78%; in test [2] it was 9.09%; in [3] it was 2.76%; in the test with Trypanosoma cruzi, -0.292%; in test [4] it was -0.405%; in [5], 18.1%. Also, the Percent Effect in the test filed under Homo sapiens was -0.0236%; in test [6], 3.68%; in [7], 17.9%; in test [8] it was -3.36%.

These data come from ChEMBL document CHEMBL3988442, “University of Dundee, Small-Polar-MMV Screening Library” (2021).
